Our source for the growth inhibition values is PubChem BioAssay (NCI).

Structures are written as SMILES. Compounds without any hit were thinned out: in the full panel of roughly 79,000, 15% have a hit. Values without a mark were called inactive. The source made the active and inactive calls. No stated cut-off is given here; in the data, active means growth inhibition above about 70%; inactive means the rest.

A short description of experiment [1]: NCI Yeast Anticancer Drug Screen. Data for the rad50 strain (AID 155).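 Further: 0% = growth of vehicle-only cultures of the same strain.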 The note with it: S. cerevisiae rad50 strain growth inhibition, hits give high values. The method, boiled down: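 A DNA repair-deficient yeast mutant serves as the test organism; compound-induced growth inhibition is calculated against vehicle-treated cells.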
Experiment [2] is described as follows: NCI Yeast Anticancer Drug Screen. Data for the mec2-1 strain (AID 157). The following applies: S. cerevisiae mec2-1 strain, hits give high values. The method, boiled down: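 mec2-1 yeast strain, carrying an alteration in DNA damage repair or cell cycle control, was exposed to compounds; growth inhibition was measured relative to vehicle-treated controls.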
Experiment [3] in a line: NCI Yeast Anticancer Drug Screen. Data for the sgs1 mgt1 strain (AID 161).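 Further: 0% = growth of cultures given vehicle only.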 The following applies: S. cerevisiae sgs1 mgt1 strain, hits give high values. Summed up: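 Yeast cells carrying a defined DNA-repair defect were exposed to test compounds. Growth inhibition was measured relative to vehicle-treated controls.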
Experiment [4] can be described thus: NCI Yeast Anticancer Drug Screen. Data for the cln2 rad14 strain (AID 165).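 Further: 0% = growth equal to vehicle treated cultures.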 The following applies: S. cerevisiae cln2 rad14 strain, hits give high values. Summed up: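 Yeast carrying cln2 and rad14 alterations (cell cycle control and DNA damage repair) were exposed to compounds. Growth inhibition was measured against vehicle-treated controls.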
A short description of experiment [5]: NCI Yeast Anticancer Drug Screen. Data for the bub3 strain (AID 167). The following applies: S. cerevisiae bub3 mutant strain, hits give high values. Summed up: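 Inhibition values come from growth of compound-treated mutant yeast normalised to vehicle-treated controls.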
Experiment [6] in a line: NCI Yeast Anticancer Drug Screen. Data for the mlh1 rad18 strain (AID 175). The following applies: S. cerevisiae mlh1 rad18 strain growth inhibition, hits give high values. Summed up: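 Growth inhibition of the yeast strain was measured after compound exposure and expressed relative to vehicle-treated controls. The strain carries defined defects in DNA damage repair.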
Where [7] appears, read: at 5.0 µM (retest, dose inferred, filed as 0.5).
Where [8] appears, read: at 50.0 µM (retest, dose inferred, filed as 5.0).

On to `CCCCCCCCCCCCCCCCNCCCCCCCC(=O)O`, for which the growth inhibition in experiment [1] (setting [7]) was -1%; in experiment [1] (setting [8]), 64%; in experiment [1] (at 50.0 µM), 75% (active); in experiment [2] (setting [7]), 4%; in experiment [2] (setting [8]), 49%; in experiment [2] (at 50.0 µM) it was 35.2%. Further, the growth inhibition in experiment [3] (setting [7]) was 14%; in experiment [3] (setting [8]), 92% (active); in experiment [3] (at 50.0 µM) it was 75.9% (active); in experiment [4] (setting [7]), 7%; in experiment [4] (setting [8]) it was 26%; in experiment [4] (at 50.0 µM) it was 72% (active). Also, the growth inhibition is 6% in experiment [5] (setting [7]); 73% (active) in experiment [5] (setting [8]); 39.2% in experiment [5] (at 50.0 µM); 2% in experiment [6] (setting [7]); 66% in experiment [6] (setting [8]); 74.5% (active) in experiment [6] (at 50.0 µM).
Turning to `CCCC/C=C1\CCC(CN2CCCCC2)C1=O` (configuration not stated), the growth inhibition was 44% in experiment [1] (setting [7]); 70% (active) in experiment [1] (setting [8]); 89.2% (active) in experiment [1] (at 50.0 µM); 40% in experiment [2] (setting [7]); 60% in experiment [2] (setting [8]); 69.8% in experiment [2] (at 50.0 µM). Also, the growth inhibition in experiment [3] (setting [7]) was 75% (active); in experiment [3] (setting [8]) it was 96% (active); in experiment [3] (at 50.0 µM), 85.3% (active); in experiment [4] (setting [7]) it was 59%; in experiment [4] (setting [8]) it was 75% (active); in experiment [4] (at 50.0 µM) it was 77.2% (active). In addition, the growth inhibition is 84% (active) in experiment [5] (setting [7]); 98% (active) in experiment [5] (setting [8]); 67.2% in experiment [5] (at 50.0 µM); 56% in experiment [6] (setting [7]); 83% (active) in experiment [6] (setting [8]); 88% (active) in experiment [6] (at 50.0 µM).
For `CSc1ccc(NC(=S)SC(C)C)cc1Cl`, the growth inhibition is 15% in experiment [1] (setting [7]); 98% (active) in experiment [1] (setting [8]); 99% (active) in experiment [1] (at 50.0 µM); 1% in experiment [2] (setting [7]); 99% (active) in experiment [2] (setting [8]); 99.3% (active) in experiment [2] (at 50.0 µM). Besides, the growth inhibition is 19% in experiment [3] (setting [7]); 99% (active) in experiment [3] (setting [8]); 99.4% (active) in experiment [3] (at 50.0 µM); -32% in experiment [4] (setting [7]); 97% (active) in experiment [4] (setting [8]); 99% (active) in experiment [4] (at 50.0 µM). Moreover, the growth inhibition in experiment [5] (setting [7]) was -6%; in experiment [5] (setting [8]), 99% (active); in experiment [5] (at 50.0 µM), 99.4% (active); in experiment [6] (setting [7]), 19%; in experiment [6] (setting [8]) it was 99% (active); in experiment [6] (at 50.0 µM), 99% (active).
In the case of `COC1CC2CCC(C)[C@](O)(O2)C(=O)C(=O)N2CCCCC2C(=O)OC(C(C)CC2CCC(O)C(OC)C2)CC(=O)C(C)C=C(C)C(OC(=O)CCCN2CCCC2)C(OC)C(=O)C(C)CC(C)/C=C/C=C/C=C\1C` (some centres not stated), the growth inhibition is 96% (active) in experiment [1] (setting [7]); 98% (active) in experiment [1] (setting [8]); 90% (active) in experiment [1] (at 50.0 µM); 98% (active) in experiment [2] (setting [7]); 98% (active) in experiment [2] (setting [8]); 92.3% (active) in experiment [2] (at 50.0 µM). Also, the growth inhibition in experiment [3] (setting [7]) is 97% (active); in experiment [3] (setting [8]) it was 97% (active); in experiment [3] (at 50.0 µM), 92.9% (active); in experiment [4] (setting [7]), 91% (active); in experiment [4] (setting [8]), 96% (active); in experiment [4] (at 50.0 µM) it was 88.2% (active). In addition, the growth inhibition is 97% (active) in experiment [5] (setting [7]); 98% (active) in experiment [5] (setting [8]); 92% (active) in experiment [5] (at 50.0 µM); 96% (active) in experiment [6] (setting [7]); 98% (active) in experiment [6] (setting [8]); 91.5% (active) in experiment [6] (at 50.0 µM).
For the compound `O=C(/C=C/c1ccccc1)CCN1CCN(CCC(=O)/C=C/c2ccccc2)CC1`, the growth inhibition was 36% in experiment [1] (setting [7]); 100% (active) in experiment [1] (setting [8]); 99.2% (active) in experiment [1] (at 50.0 µM); 56% in experiment [2] (setting [7]); 100% (active) in experiment [2] (setting [8]); 99.5% (active) in experiment [2] (at 50.0 µM). In addition, the growth inhibition in experiment [3] (setting [7]) is 40%; in experiment [3] (setting [8]), 57%; in experiment [3] (at 50.0 µM), 99.4% (active); in experiment [4] (setting [7]), 88% (active); in experiment [4] (setting [8]), 100% (active); in experiment [4] (at 50.0 µM), 99.4% (active). For the same compound, the growth inhibition in experiment [5] (setting [7]) is 36%; in experiment [5] (setting [8]), 99% (active); in experiment [5] (at 50.0 µM), 99.4% (active); in experiment [6] (setting [7]) it was 78% (active); in experiment [6] (setting [8]), 100% (active); in experiment [6] (at 50.0 µM) it was 99.5% (active).
With `O=[N+]([O-])c1c(Cl)cccc1-c1c[nH]cc1Cl`, the growth inhibition was 12% in experiment [1] (setting [7]); 99% (active) in experiment [1] (setting [8]); 92.8% (active) in experiment [1] (at 50.0 µM); 25% in experiment [2] (setting [7]); 98% (active) in experiment [2] (setting [8]); 93.4% (active) in experiment [2] (at 50.0 µM). In addition, the growth inhibition was 19% in experiment [3] (setting [7]); 100% (active) in experiment [3] (setting [8]); 93.5% (active) in experiment [3] (at 50.0 µM); -1% in experiment [4] (setting [7]); 99% (active) in experiment [4] (setting [8]); 90.9% (active) in experiment [4] (at 50.0 µM). Further, the growth inhibition in experiment [5] (setting [7]) was 6%; in experiment [5] (setting [8]) it was 99% (active); in experiment [5] (at 50.0 µM), 92.2% (active); in experiment [6] (setting [7]) it was 44%; in experiment [6] (setting [8]), 99% (active); in experiment [6] (at 50.0 µM), 37.8%.
`O=C(O)CSc1ccc(N=C=S)cc1`: the growth inhibition in experiment [1] (setting [7]) is -5%; in experiment [1] (setting [8]), 96% (active); in experiment [1] (at 50.0 µM), -8.1%; in experiment [2] (setting [7]), 3%; in experiment [2] (setting [8]) it was 91% (active); in experiment [2] (at 50.0 µM), 8.15%. Moreover, the growth inhibition in experiment [3] (setting [7]) is 9%; in experiment [3] (setting [8]), 93% (active); in experiment [3] (at 50.0 µM), -2.75%; in experiment [4] (setting [7]) it was -9%; in experiment [4] (setting [8]), 69%; in experiment [4] (at 50.0 µM), 4.8%. Also, the growth inhibition in experiment [5] (setting [7]) was -27%; in experiment [5] (setting [8]), 95% (active); in experiment [5] (at 50.0 µM) it was 0.55%; in experiment [6] (setting [7]), 37%; in experiment [6] (setting [8]), 98% (active); in experiment [6] (at 50.0 µM) it was -2.35%.
As for `Oc1c(Cl)cccc1-c1ccccc1`, the growth inhibition in experiment [1] (setting [7]) was 2%; in experiment [1] (setting [8]), -5%; in experiment [1] (at 50.0 µM), 20.1%; in experiment [2] (setting [7]), -21%; in experiment [2] (setting [8]), 0%; in experiment [2] (at 50.0 µM), 12.2%. Moreover, the growth inhibition was 1% in experiment [3] (setting [7]); 10% in experiment [3] (setting [8]); 36.9% in experiment [3] (at 50.0 µM); 1% in experiment [4] (setting [7]); -14% in experiment [4] (setting [8]); 1.9% in experiment [4] (at 50.0 µM). In addition, the growth inhibition was 7% in experiment [5] (setting [7]); -4% in experiment [5] (setting [8]); 4.45% in experiment [5] (at 50.0 µM); -1% in experiment [6] (setting [7]); 8% in experiment [6] (setting [8]); 67.8% in experiment [6] (at 50.0 µM).
As for `O=C1CCCC2c3ccccc3NC12` (configuration not stated), the growth inhibition is -147% in experiment [1] (setting [7]); -137% in experiment [1] (setting [8]); 1.85% in experiment [1] (at 50.0 µM); -50% in experiment [2] (setting [7]); -57% in experiment [2] (setting [8]); 34.6% in experiment [2] (at 50.0 µM). Also, the growth inhibition was -64% in experiment [3] (setting [7]); -64% in experiment [3] (setting [8]); -2% in experiment [3] (at 50.0 µM); -51% in experiment [4] (setting [7]); -56% in experiment [4] (setting [8]); 78.7% (active) in experiment [4] (at 50.0 µM). Further, the growth inhibition was -68% in experiment [5] (setting [7]); -75% in experiment [5] (setting [8]); -17.9% in experiment [5] (at 50.0 µM); -139% in experiment [6] (setting [7]); -111% in experiment [6] (setting [8]); 9.5% in experiment [6] (at 50.0 µM).
